FAK blocker = blocks human focal adhesion kinase activity; Q05397; inhibition, %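 (tested at 7 µM)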; biochemical FAK kinase activity assay; hit rate 0.84% among 97,000; in the data active = inhibition above about 19%
Pyk2 oligo antag = blocks oligomerization of human Pyk2 in cells; Q14289; Q293 cells, Pyk2 FERM NanoBiT luminescence; active compounds read low; z-score (the deposit names both 25 µM and 10 µM); hit rate 0.83% among 99,000; AID 1347419;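 active = Z-score of -3 or lower, scaled per plate to the spread of control and sample wells; inactive = z-score above -3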;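 note: negative z-score means lost luminescence so less FERM oligomerization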
CD11b adhes inh = blocks human CD11b/CD18 adhesion to fibrinogen | inhibition, % at 10 µM | hit rate 0.54% among 93,000 | P05107+P11215 | K562 CD11b/CD18 adhesion to fibrinogen, ATPlite luminescence; Mn2+ added to activate the integrin;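 active = primary inhibition of 50% or more at 10 µM, then 40% or more on retest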
Target sequence (P05107 whole entry, looked up, other chains not shown): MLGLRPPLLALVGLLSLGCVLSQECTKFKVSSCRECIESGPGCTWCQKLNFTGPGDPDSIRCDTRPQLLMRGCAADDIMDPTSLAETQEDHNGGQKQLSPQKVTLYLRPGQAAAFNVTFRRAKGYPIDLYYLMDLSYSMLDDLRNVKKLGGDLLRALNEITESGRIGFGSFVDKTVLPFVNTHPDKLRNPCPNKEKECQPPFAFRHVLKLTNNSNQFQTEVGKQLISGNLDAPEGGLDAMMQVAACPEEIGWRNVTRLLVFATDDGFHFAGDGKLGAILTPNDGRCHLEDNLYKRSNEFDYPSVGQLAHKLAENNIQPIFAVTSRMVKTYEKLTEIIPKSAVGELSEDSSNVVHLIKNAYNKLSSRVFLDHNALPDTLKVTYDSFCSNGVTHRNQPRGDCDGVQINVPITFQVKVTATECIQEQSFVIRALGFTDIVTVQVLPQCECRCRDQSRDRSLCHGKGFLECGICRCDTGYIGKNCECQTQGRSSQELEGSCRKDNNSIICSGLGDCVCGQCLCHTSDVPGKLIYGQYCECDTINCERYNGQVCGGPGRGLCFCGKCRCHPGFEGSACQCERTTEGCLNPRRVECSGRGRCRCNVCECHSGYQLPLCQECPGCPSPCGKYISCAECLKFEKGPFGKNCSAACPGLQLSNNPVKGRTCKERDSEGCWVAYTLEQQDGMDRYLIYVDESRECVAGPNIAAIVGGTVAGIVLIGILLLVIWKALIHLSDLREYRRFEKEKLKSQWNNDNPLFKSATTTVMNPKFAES
Mac1 fbg enh = increases human CD11b/CD18 adhesion to fibrinogen. K562 CD11b/CD18 adhesion to fibrinogen, ATPlite luminescence. activation, % at 10 µM. hit rate 0.07% among 93,000. AID 1499;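 active = 10 µM primary screen giving 50% or more activity, confirmed by 40% or more on retest at that dose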
Numbers stand for hits. A selection: hits, their analogues and other compounds. The true share with any hit is near 1.8%.

`O=S(=O)(c1ccc2c(c1)OCCO2)N1CCC(O)(c2ccc(Cl)cc2)CC1` gave FAK blocker inactive, Pyk2 oligo antag -3.2, CD11b adhes inh inactive and Mac1 fbg enh inactive.
FC(F)(F)c1cc(C(F)(F)F)c2ccc(N3CCN(c4ccc(Cl)cc4)CC3)nc2n1 was read as FAK blocker inactive and Pyk2 oligo antag inactive.
For CCOC(=O)C1=C(C)NC2=C(C1c1ccc([N+](=O)[O-])cc1)S(=O)(=O)c1ccccc12 (stereo not drawn) the results were FAK blocker inactive, Pyk2 oligo antag -3, CD11b adhes inh inactive and Mac1 fbg enh inactive.
For Cc1ccc(S(=O)(=O)N2CCCN(S(=O)(=O)c3ccc4c(c3)OCCO4)CC2)cc1 the results were FAK blocker inactive, Pyk2 oligo antag -3, CD11b adhes inh inactive and Mac1 fbg enh inactive.
For Cc1ccc2nc(N3C(=O)C(O)=C(C(=O)c4ccco4)C3c3cccs3)sc2c1 (stereo not drawn) the results were FAK blocker inactive, Pyk2 oligo antag inactive, CD11b adhes inh 52 and Mac1 fbg enh inactive.
`O=S(=O)(c1ccccc1Cl)N1CCC(O)(c2ccc3c(c2)OCO3)CC1` gave FAK blocker inactive, Pyk2 oligo antag inactive, CD11b adhes inh inactive and Mac1 fbg enh inactive.
`CCC1=Nc2ccc(Br)cc2C(c2ccccc2)N1CC(=O)OC` (stereo not drawn) gave FAK blocker inactive, Pyk2 oligo antag inactive, CD11b adhes inh inactive and Mac1 fbg enh inactive.
Screening Cc1ccc(S(=O)(=O)C(C#N)c2nc3ccccc3nc2N2CC(C)OC(C)C2)cc1C (stereo not drawn) returned FAK blocker inactive, Pyk2 oligo antag inactive, CD11b adhes inh 90 and Mac1 fbg enh inactive.
Screening Cc1ccc(S(=O)(=O)C(C#N)c2nc3ccccc3nc2N2CCCC2)cc1 (stereo not drawn) returned FAK blocker inactive, Pyk2 oligo antag inactive, CD11b adhes inh inactive and Mac1 fbg enh inactive.
For Cc1cccc(S(=O)(=O)C(C#N)c2nc3ccccc3nc2N2CC(C)OC(C)C2)c1 (stereo not drawn) the results were FAK blocker inactive, Pyk2 oligo antag inactive, CD11b adhes inh 95 and Mac1 fbg enh inactive.
`O=S(=O)(c1ccc2c(c1)OCCO2)N1CCN(c2cccc(Cl)c2)CC1` gave FAK blocker inactive, Pyk2 oligo antag -3.9, CD11b adhes inh inactive and Mac1 fbg enh inactive.
For O=C(COC(=O)Cn1cnc2ccccc2c1=O)Nc1ccccc1Sc1ccc(Cl)cc1 the results were CD11b adhes inh inactive and Mac1 fbg enh inactive.
Screening CC(=O)Nc1cccc(NC(=O)c2cc(-c3cccnc3)nc3ccc(Br)cc23)c1 returned FAK blocker inactive, Pyk2 oligo antag inactive, CD11b adhes inh inactive and Mac1 fbg enh 53.
`Cc1ccc2[nH]c(SCC(=O)N3CCOCC3)nc2c1C` gave FAK blocker inactive, Pyk2 oligo antag inactive, CD11b adhes inh inactive and Mac1 fbg enh inactive.
Screening CCOc1ccc(-c2c(=O)n(OCc3ccc([N+](=O)[O-])cc3)c3ccccc3[n+]2[O-])cc1 returned CD11b adhes inh inactive and Mac1 fbg enh inactive.
For NNC(=O)CN1C(c2ccc(Cl)cc2)=Nc2ccc(Br)cc2C1c1ccccc1 (stereo not drawn) the results were FAK blocker inactive, Pyk2 oligo antag -3.4, CD11b adhes inh inactive and Mac1 fbg enh inactive.
For O=C(O)c1cnc(-c2ccccc2)nc1Sc1ccccc1Cl the results were FAK blocker inactive and Pyk2 oligo antag inactive.
`O=C(CSCC(=O)N1CCCCC1)Nc1nc(-c2ccc(Cl)s2)cs1` gave FAK blocker inactive, CD11b adhes inh 84 and Mac1 fbg enh inactive.
For O=C(CSCC(=O)N1CCN(c2ccccc2)CC1)Nc1nc(-c2ccc(Cl)s2)cs1 the results were FAK blocker inactive, CD11b adhes inh inactive and Mac1 fbg enh inactive.
Screening Cc1ccc(NC(=O)C(=O)NCc2ccc(/C=N/NC(=O)c3c(C)nc4ccccn34)o2)cc1 returned CD11b adhes inh inactive and Mac1 fbg enh inactive.
Screening CCCc1ccc(Oc2c(-c3ccc(O)c(C)c3O)n[nH]c2C)cc1 returned Pyk2 oligo antag inactive, CD11b adhes inh inactive and Mac1 fbg enh inactive.
Screening Oc1ccc(-c2nc3ccccn3c2NCc2ccco2)cc1 returned FAK blocker inactive, Pyk2 oligo antag inactive, CD11b adhes inh inactive and Mac1 fbg enh inactive.
`O=C(CNc1c(Br)cc(Br)cc1Br)NN=C1CCCCC1` gave CD11b adhes inh inactive and Mac1 fbg enh inactive.
Screening CCN(Cc1ccccc1)S(=O)(=O)c1ccc(C(=O)Nc2nnc(-c3ccccc3OC)o2)cc1 returned FAK blocker inactive, Pyk2 oligo antag -3.9, CD11b adhes inh inactive and Mac1 fbg enh inactive.
`CC1CC(C)CN(CC(C)(C)NS(=O)(=O)c2ccc(Cl)cc2)C1` (stereo not drawn) gave FAK blocker inactive, Pyk2 oligo antag inactive, CD11b adhes inh inactive and Mac1 fbg enh inactive.
Screening CCOC(=O)N1CCC(=NNC(=O)COc2ccc(OC)cc2)CC1 returned CD11b adhes inh inactive and Mac1 fbg enh inactive.
For CCOC(=O)c1cc(-c2ccccc2)sc1NC(=O)C(C)OC(=O)c1cccnc1OCC (stereo not drawn) the results were CD11b adhes inh inactive and Mac1 fbg enh inactive.
Screening CCN1CCN(c2nc3ccccc3nc2C(C#N)S(=O)(=O)c2ccc(C)c(C)c2)CC1 (stereo not drawn) returned FAK blocker inactive, Pyk2 oligo antag inactive, CD11b adhes inh inactive and Mac1 fbg enh inactive.
`N#C/C(=C\Nc1ccccc1O)c1nc2ccccc2o1` gave Pyk2 oligo antag -3.4.
For N#CC(c1ccc(Cl)cc1)c1ccc2c(C(F)(F)F)cc(C(F)(F)F)nc2n1 (stereo not drawn) the results were FAK blocker inactive, Pyk2 oligo antag inactive, CD11b adhes inh 88 and Mac1 fbg enh inactive.
`CCOC(=O)CN1C(=O)Nc2ccc(Br)cc2C1c1ccccc1` (stereo not drawn) gave FAK blocker inactive and Pyk2 oligo antag inactive.
`COC(=O)CN1C(c2ccccc2)=Nc2ccc(Cl)cc2C1c1ccccc1` (stereo not drawn) gave FAK blocker inactive, Pyk2 oligo antag -3, CD11b adhes inh inactive and Mac1 fbg enh inactive.
Screening CCC1CCC(c2nnc(-c3ccc([N+](=O)[O-])cc3)o2)CC1 (stereo not drawn) returned CD11b adhes inh inactive and Mac1 fbg enh inactive.
N#C/C(=C\c1ccc(Cl)cc1)c1nc2ccccc2o1 was read as CD11b adhes inh inactive and Mac1 fbg enh inactive.
O=c1c(Sc2ccccc2)c(C(F)(F)F)[nH]n1-c1ccccc1 was read as FAK blocker inactive, Pyk2 oligo antag inactive, CD11b adhes inh 56 and Mac1 fbg enh inactive.
`CCOC(=O)c1cn(-c2nc(-c3ccc(Cl)c(Cl)c3)cs2)c2c(F)c(N3CCOCC3)c(F)cc2c1=O` gave FAK blocker inactive, Pyk2 oligo antag inactive, CD11b adhes inh inactive and Mac1 fbg enh 52.
Screening O=C(O)c1cnc(-c2ccccc2)nc1Sc1ccc(Cl)cc1 returned FAK blocker inactive, Pyk2 oligo antag inactive, CD11b adhes inh 90 and Mac1 fbg enh inactive.
For CCCc1ccc(Oc2cn[nH]c2-c2ccc(O)c(C)c2O)cc1 the results were Pyk2 oligo antag -3.5, CD11b adhes inh 101 and Mac1 fbg enh inactive.

Screening results (PubChem)
